# Results from publication PMC11006913.
# Numbering of substitutions follows the chain as printed.
# How the values were obtained:
# Experiment in all cases: PBM; 200 nM protein, PBS
# Details in all cases: dsDNA, one strand shown
# HOXA7 [1] = target: HOXA7 (Homo sapiens, UniProt P31268 116-202)
# HOXD13 [2] = target: HOXD13 (Homo sapiens, UniProt P35453 263-343, T313R)
# HOXD13 [3] = target: HOXD13 (Homo sapiens, UniProt P35453 263-343)
# HOXC10 = HOXC10 (Homo sapiens, UniProt Q9NYD6 254-340, K271E)
# HOXD13 [4] = target: HOXD13 (Homo sapiens, UniProt P35453 263-343, T313A)
# HOXA7 [5] = target: HOXA7 (Homo sapiens, UniProt P31268 116-202, W177C)
# HOXB6 [6] = target: HOXB6 (Homo sapiens, UniProt P17509 132-218, K202E)
# HOXA4 [7] = target: HOXA4 (Homo sapiens, UniProt Q00056 201-287, R217L)
# MSX2 [8] = target: MSX2 (Homo sapiens, UniProt P35548 130-214, F161Y)
# HOXA4 [9] = target: HOXA4 (Homo sapiens, UniProt Q00056 201-287, W262F)
# HOXB6 [10] = target: HOXB6 (Homo sapiens, UniProt P17509 132-218)
# PAX4 [11] = target: T1, PAX4 (Homo sapiens, UniProt O43316 9-242, R200K)
# T1 sequence: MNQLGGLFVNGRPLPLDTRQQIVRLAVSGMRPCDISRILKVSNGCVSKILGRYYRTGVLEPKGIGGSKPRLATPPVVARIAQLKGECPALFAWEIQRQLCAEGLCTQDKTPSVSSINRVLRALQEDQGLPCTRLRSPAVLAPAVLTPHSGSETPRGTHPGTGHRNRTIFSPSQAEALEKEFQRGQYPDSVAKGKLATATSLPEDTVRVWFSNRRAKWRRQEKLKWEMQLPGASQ
# PAX4 [12] = target: T2, PAX4 (Homo sapiens, UniProt O43316 9-242)
# T2 sequence: T1 sequence with K192R
# PAX4 [13] = target: T3, PAX4 (Homo sapiens, UniProt O43316 9-242, R200Q)
# T3 sequence: T1 sequence with K192Q
# PAX4 [14] = target: T4, PAX4 (Homo sapiens, UniProt O43316 9-242, F177V)
# T4 sequence: T1 sequence with F169V, K192R
# PAX4 [15] = target: T5, PAX4 (Homo sapiens, UniProt O43316 9-242, F177Y)
# T5 sequence: T1 sequence with F169Y, K192R
# PAX4 [16] = target: T6, PAX4 (Homo sapiens, UniProt O43316 9-242, R227W)
# T6 sequence: T1 sequence with K192R, R219W
# PROP1 [17] = target: PROP1 (Homo sapiens, UniProt O75360 56-141)
# PROP1 [18] = target: PROP1 (Homo sapiens, UniProt O75360 56-141, R99H)
# PROP1 [19] = target: PROP1 (Homo sapiens, UniProt O75360 56-141, F88S)
# HOXA2 [20] = target: HOXA2 (Homo sapiens, UniProt O43364 129-215, R185T)
# HOXA2 [21] = target: HOXA2 (Homo sapiens, UniProt O43364 129-215, R185K)
# HOXA2 [22] = target: HOXA2 (Homo sapiens, UniProt O43364 129-215, Y150S)
# HOXA2 [23] = target: HOXA2 (Homo sapiens, UniProt O43364 129-215)
# MSX2 [24] = target: MSX2 (Homo sapiens, UniProt P35548 130-214, R199I)
# MSX2 [25] = target: MSX2 (Homo sapiens, UniProt P35548 130-214)
# MSX2 (Homo sapiens, UniProt P35548 130-214), sequence (P35548 130-214): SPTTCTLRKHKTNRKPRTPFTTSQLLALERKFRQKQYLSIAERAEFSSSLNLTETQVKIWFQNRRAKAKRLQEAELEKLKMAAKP
# HOXA7 (Homo sapiens, UniProt P31268 116-202), sequence (P31268 116-202): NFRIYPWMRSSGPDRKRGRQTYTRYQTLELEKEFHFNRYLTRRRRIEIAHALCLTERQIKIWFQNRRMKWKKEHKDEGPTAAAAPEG
# HOXA7 (Homo sapiens, UniProt P31268 116-202, W177C), sequence (P31268 116-202 W177C): as the sequence (P31268 116-202) above, with W62C counted along it
# MSX2 (Homo sapiens, UniProt P35548 130-214, F161Y), sequence (P35548 130-214 F161Y): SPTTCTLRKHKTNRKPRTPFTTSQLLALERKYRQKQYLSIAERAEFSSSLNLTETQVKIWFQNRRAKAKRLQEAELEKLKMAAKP
# HOXA2 (Homo sapiens, UniProt O43364 129-215, R185T), sequence (O43364 129-215 R185T): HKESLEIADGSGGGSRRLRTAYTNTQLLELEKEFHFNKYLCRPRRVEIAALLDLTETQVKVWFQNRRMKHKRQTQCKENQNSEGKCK
# HOXA2 (Homo sapiens, UniProt O43364 129-215), sequence (O43364 129-215): as the sequence (O43364 129-215 R185T) above, with T57R counted along it
# HOXC10, sequence (Q9NYD6 254-340 K271E): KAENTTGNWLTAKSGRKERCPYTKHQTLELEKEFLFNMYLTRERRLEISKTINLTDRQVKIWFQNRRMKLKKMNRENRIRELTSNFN
# HOXA2 (Homo sapiens, UniProt O43364 129-215, Y150S), sequence (O43364 129-215 Y150S): as the sequence (O43364 129-215 R185T) above, with Y22S, T57R counted along it
# HOXD13 (Homo sapiens, UniProt P35453 263-343, T313R), sequence (P35453 263-343 T313R): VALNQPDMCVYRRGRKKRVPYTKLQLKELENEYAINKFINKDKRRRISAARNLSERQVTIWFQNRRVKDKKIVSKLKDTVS
# PROP1 (Homo sapiens, UniProt O75360 56-141), sequence (O75360 56-141): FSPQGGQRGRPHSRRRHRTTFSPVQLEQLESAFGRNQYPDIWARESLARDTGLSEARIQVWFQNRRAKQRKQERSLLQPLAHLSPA
# HOXA2 (Homo sapiens, UniProt O43364 129-215, R185K), sequence (O43364 129-215 R185K): as the sequence (O43364 129-215 R185T) above, with T57K counted along it
# HOXD13 (Homo sapiens, UniProt P35453 263-343), sequence (P35453 263-343): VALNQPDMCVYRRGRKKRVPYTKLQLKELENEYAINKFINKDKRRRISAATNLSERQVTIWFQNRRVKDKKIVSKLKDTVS
# PROP1 (Homo sapiens, UniProt O75360 56-141, F88S), sequence (O75360 56-141 F88S): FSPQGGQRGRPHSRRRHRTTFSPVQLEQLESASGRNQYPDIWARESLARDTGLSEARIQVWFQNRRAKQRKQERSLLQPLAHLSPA
# PROP1 (Homo sapiens, UniProt O75360 56-141, R99H), sequence (O75360 56-141 R99H): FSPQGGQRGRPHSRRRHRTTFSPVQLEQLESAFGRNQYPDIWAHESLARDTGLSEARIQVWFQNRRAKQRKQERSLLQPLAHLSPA
# MSX2 (Homo sapiens, UniProt P35548 130-214, R199I), sequence (P35548 130-214 R199I): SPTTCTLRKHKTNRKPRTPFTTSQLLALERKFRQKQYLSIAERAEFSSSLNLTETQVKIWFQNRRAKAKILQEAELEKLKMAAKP
# HOXB6 (Homo sapiens, UniProt P17509 132-218), sequence (P17509 132-218): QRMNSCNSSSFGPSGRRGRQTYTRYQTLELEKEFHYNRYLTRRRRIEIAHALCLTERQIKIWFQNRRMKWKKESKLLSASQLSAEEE
# HOXD13 (Homo sapiens, UniProt P35453 263-343, T313A), sequence (P35453 263-343 T313A): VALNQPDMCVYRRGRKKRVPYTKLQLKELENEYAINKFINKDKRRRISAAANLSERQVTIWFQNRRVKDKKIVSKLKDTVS
# HOXA4 (Homo sapiens, UniProt Q00056 201-287, W262F), sequence (Q00056 201-287 W262F): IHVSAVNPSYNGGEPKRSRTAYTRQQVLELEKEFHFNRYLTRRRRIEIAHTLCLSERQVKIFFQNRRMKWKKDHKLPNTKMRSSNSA
# HOXA4 (Homo sapiens, UniProt Q00056 201-287, R217L), sequence (Q00056 201-287 R217L): as the sequence (Q00056 201-287 W262F) above, with R17L, F62W counted along it
# HOXB6 (Homo sapiens, UniProt P17509 132-218, K202E), sequence (P17509 132-218 K202E): as the sequence (P17509 132-218) above, with K71E counted along it
sequence,measurement,setting,value
ATATAAAA,binding signal,HOXA7 [1],"9.79 upbm affinity estimate (log intensity, higher = more binding, comparable within an allelic series)"
same,binding signal,HOXD13 [2],"10.9 upbm affinity estimate (log intensity, higher = more binding, comparable within an allelic series)"
same,binding signal,HOXD13 [3],"11.8 upbm affinity estimate (log intensity, higher = more binding, comparable within an allelic series)"
same,binding signal,HOXC10,"11.3 upbm affinity estimate (log intensity, higher = more binding, comparable within an allelic series)"
same,binding signal,HOXD13 [4],"11.7 upbm affinity estimate (log intensity, higher = more binding, comparable within an allelic series)"
same,binding signal,HOXA7 [5],"8.84 upbm affinity estimate (log intensity, higher = more binding, comparable within an allelic series)"
AATTACCT,binding signal,HOXA7 [1],"11.3 upbm affinity estimate (log intensity, higher = more binding, comparable within an allelic series)"
same,binding signal,HOXB6 [6],"9.87 upbm affinity estimate (log intensity, higher = more binding, comparable within an allelic series)"
same,binding signal,HOXA4 [7],"12.1 upbm affinity estimate (log intensity, higher = more binding, comparable within an allelic series)"
same,binding signal,HOXC10,"11.9 upbm affinity estimate (log intensity, higher = more binding, comparable within an allelic series)"
same,binding signal,MSX2 [8],"12.9 upbm affinity estimate (log intensity, higher = more binding, comparable within an allelic series)"
same,binding signal,HOXA7 [5],"8.74 upbm affinity estimate (log intensity, higher = more binding, comparable within an allelic series)"
same,binding signal,HOXA4 [9],"11.5 upbm affinity estimate (log intensity, higher = more binding, comparable within an allelic series)"
same,binding signal,HOXB6 [10],"11.8 upbm affinity estimate (log intensity, higher = more binding, comparable within an allelic series)"
CGTTGCTC,binding signal,HOXA7 [1],"8.49 upbm affinity estimate (log intensity, higher = more binding, comparable within an allelic series)"
same,binding signal,PAX4 [11],"9.58 upbm affinity estimate (log intensity, higher = more binding, comparable within an allelic series)"
same,binding signal,PAX4 [12],"9.38 upbm affinity estimate (log intensity, higher = more binding, comparable within an allelic series)"
same,binding signal,PAX4 [13],"9.57 upbm affinity estimate (log intensity, higher = more binding, comparable within an allelic series)"
same,binding signal,PAX4 [14],"9.52 upbm affinity estimate (log intensity, higher = more binding, comparable within an allelic series)"
same,binding signal,PAX4 [15],"9.55 upbm affinity estimate (log intensity, higher = more binding, comparable within an allelic series)"
same,binding signal,PAX4 [16],"9.55 upbm affinity estimate (log intensity, higher = more binding, comparable within an allelic series)"
same,binding signal,HOXA7 [5],"8.47 upbm affinity estimate (log intensity, higher = more binding, comparable within an allelic series)"
CCCCCGAC,binding signal,HOXA7 [1],"8.66 upbm affinity estimate (log intensity, higher = more binding, comparable within an allelic series)"
same,binding signal,HOXA7 [5],"8.36 upbm affinity estimate (log intensity, higher = more binding, comparable within an allelic series)"
CGTTTATC,binding signal,HOXA7 [1],"9.65 upbm affinity estimate (log intensity, higher = more binding, comparable within an allelic series)"
same,binding signal,PROP1 [17],"8.39 upbm affinity estimate (log intensity, higher = more binding, comparable within an allelic series)"
same,binding signal,PROP1 [18],"7.9 upbm affinity estimate (log intensity, higher = more binding, comparable within an allelic series)"
same,binding signal,PROP1 [19],"7.41 upbm affinity estimate (log intensity, higher = more binding, comparable within an allelic series)"
same,binding signal,HOXA7 [5],"8.89 upbm affinity estimate (log intensity, higher = more binding, comparable within an allelic series)"
AGACGGCG,binding signal,HOXA7 [1],"8.6 upbm affinity estimate (log intensity, higher = more binding, comparable within an allelic series)"
same,binding signal,HOXA7 [5],"8.4 upbm affinity estimate (log intensity, higher = more binding, comparable within an allelic series)"
ATTGATTG,binding signal,HOXA7 [1],"10.1 upbm affinity estimate (log intensity, higher = more binding, comparable within an allelic series)"
same,binding signal,HOXA7 [5],"8.75 upbm affinity estimate (log intensity, higher = more binding, comparable within an allelic series)"
GATTACAC,binding signal,HOXA7 [1],"9.6 upbm affinity estimate (log intensity, higher = more binding, comparable within an allelic series)"
same,binding signal,PAX4 [11],"10.9 upbm affinity estimate (log intensity, higher = more binding, comparable within an allelic series)"
same,binding signal,PAX4 [12],"11.2 upbm affinity estimate (log intensity, higher = more binding, comparable within an allelic series)"
same,binding signal,PAX4 [13],"11 upbm affinity estimate (log intensity, higher = more binding, comparable within an allelic series)"
same,binding signal,PAX4 [14],"10.3 upbm affinity estimate (log intensity, higher = more binding, comparable within an allelic series)"
same,binding signal,HOXA7 [5],"8.73 upbm affinity estimate (log intensity, higher = more binding, comparable within an allelic series)"
CAGCAACC,binding signal,HOXA7 [1],"8.52 upbm affinity estimate (log intensity, higher = more binding, comparable within an allelic series)"
same,binding signal,HOXA7 [5],"8.47 upbm affinity estimate (log intensity, higher = more binding, comparable within an allelic series)"
AGGCTCTC,binding signal,HOXA7 [1],"8.46 upbm affinity estimate (log intensity, higher = more binding, comparable within an allelic series)"
same,binding signal,HOXA7 [5],"8.32 upbm affinity estimate (log intensity, higher = more binding, comparable within an allelic series)"
AATAACAT,binding signal,HOXA7 [1],"10.1 upbm affinity estimate (log intensity, higher = more binding, comparable within an allelic series)"
same,binding signal,HOXA2 [20],"9.56 upbm affinity estimate (log intensity, higher = more binding, comparable within an allelic series)"
same,binding signal,HOXA2 [21],"11.6 upbm affinity estimate (log intensity, higher = more binding, comparable within an allelic series)"
same,binding signal,HOXA2 [22],"10.9 upbm affinity estimate (log intensity, higher = more binding, comparable within an allelic series)"
same,binding signal,HOXA7 [5],"8.98 upbm affinity estimate (log intensity, higher = more binding, comparable within an allelic series)"
same,binding signal,HOXA2 [23],"9.63 upbm affinity estimate (log intensity, higher = more binding, comparable within an allelic series)"
CAGTGCGG,binding signal,HOXA7 [1],"8.54 upbm affinity estimate (log intensity, higher = more binding, comparable within an allelic series)"
same,binding signal,PROP1 [17],"6.84 upbm affinity estimate (log intensity, higher = more binding, comparable within an allelic series)"
same,binding signal,PROP1 [18],"6.82 upbm affinity estimate (log intensity, higher = more binding, comparable within an allelic series)"
same,binding signal,PROP1 [19],"6.73 upbm affinity estimate (log intensity, higher = more binding, comparable within an allelic series)"
same,binding signal,HOXA7 [5],"8.37 upbm affinity estimate (log intensity, higher = more binding, comparable within an allelic series)"
GAGGGACC,binding signal,HOXA7 [1],"8.55 upbm affinity estimate (log intensity, higher = more binding, comparable within an allelic series)"
same,binding signal,MSX2 [24],"9.48 upbm affinity estimate (log intensity, higher = more binding, comparable within an allelic series)"
same,binding signal,MSX2 [25],"9.7 upbm affinity estimate (log intensity, higher = more binding, comparable within an allelic series)"
same,binding signal,MSX2 [8],"9.64 upbm affinity estimate (log intensity, higher = more binding, comparable within an allelic series)"
same,binding signal,HOXA7 [5],"8.33 upbm affinity estimate (log intensity, higher = more binding, comparable within an allelic series)"
ATTACCAC,binding signal,HOXA7 [1],"10.4 upbm affinity estimate (log intensity, higher = more binding, comparable within an allelic series)"
same,binding signal,HOXD13 [2],"10.1 upbm affinity estimate (log intensity, higher = more binding, comparable within an allelic series)"
same,binding signal,HOXD13 [3],"10.7 upbm affinity estimate (log intensity, higher = more binding, comparable within an allelic series)"
same,binding signal,HOXA7 [5],"8.73 upbm affinity estimate (log intensity, higher = more binding, comparable within an allelic series)"
GACCCTGC,binding signal,HOXA7 [1],"8.54 upbm affinity estimate (log intensity, higher = more binding, comparable within an allelic series)"
same,binding signal,HOXA2 [20],"7.03 upbm affinity estimate (log intensity, higher = more binding, comparable within an allelic series)"
same,binding signal,MSX2 [24],"9.48 upbm affinity estimate (log intensity, higher = more binding, comparable within an allelic series)"
same,binding signal,HOXA2 [21],"10.3 upbm affinity estimate (log intensity, higher = more binding, comparable within an allelic series)"
same,binding signal,MSX2 [25],"9.31 upbm affinity estimate (log intensity, higher = more binding, comparable within an allelic series)"
same,binding signal,MSX2 [8],"9.36 upbm affinity estimate (log intensity, higher = more binding, comparable within an allelic series)"
same,binding signal,HOXA2 [22],"10.5 upbm affinity estimate (log intensity, higher = more binding, comparable within an allelic series)"
same,binding signal,HOXA7 [5],"8.43 upbm affinity estimate (log intensity, higher = more binding, comparable within an allelic series)"
same,binding signal,HOXA2 [23],"6.79 upbm affinity estimate (log intensity, higher = more binding, comparable within an allelic series)"
